IDE exosite FP: displaces the probe from the exo-site of human IDE. P14735. purified IDE, FL-6b probe fluorescence polarization; hits give low values. z-score at 20 µM. 6.3% of 17,000 active. AID 1259349;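 active means z-score of -3 or lower, meaning strong loss of probe binding signal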;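 further: His-tagged human IDE residues 42-1019 made in E. coli with 30 nM FL-6b probe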
Target sequence (P14735 42-1019 limits assumed): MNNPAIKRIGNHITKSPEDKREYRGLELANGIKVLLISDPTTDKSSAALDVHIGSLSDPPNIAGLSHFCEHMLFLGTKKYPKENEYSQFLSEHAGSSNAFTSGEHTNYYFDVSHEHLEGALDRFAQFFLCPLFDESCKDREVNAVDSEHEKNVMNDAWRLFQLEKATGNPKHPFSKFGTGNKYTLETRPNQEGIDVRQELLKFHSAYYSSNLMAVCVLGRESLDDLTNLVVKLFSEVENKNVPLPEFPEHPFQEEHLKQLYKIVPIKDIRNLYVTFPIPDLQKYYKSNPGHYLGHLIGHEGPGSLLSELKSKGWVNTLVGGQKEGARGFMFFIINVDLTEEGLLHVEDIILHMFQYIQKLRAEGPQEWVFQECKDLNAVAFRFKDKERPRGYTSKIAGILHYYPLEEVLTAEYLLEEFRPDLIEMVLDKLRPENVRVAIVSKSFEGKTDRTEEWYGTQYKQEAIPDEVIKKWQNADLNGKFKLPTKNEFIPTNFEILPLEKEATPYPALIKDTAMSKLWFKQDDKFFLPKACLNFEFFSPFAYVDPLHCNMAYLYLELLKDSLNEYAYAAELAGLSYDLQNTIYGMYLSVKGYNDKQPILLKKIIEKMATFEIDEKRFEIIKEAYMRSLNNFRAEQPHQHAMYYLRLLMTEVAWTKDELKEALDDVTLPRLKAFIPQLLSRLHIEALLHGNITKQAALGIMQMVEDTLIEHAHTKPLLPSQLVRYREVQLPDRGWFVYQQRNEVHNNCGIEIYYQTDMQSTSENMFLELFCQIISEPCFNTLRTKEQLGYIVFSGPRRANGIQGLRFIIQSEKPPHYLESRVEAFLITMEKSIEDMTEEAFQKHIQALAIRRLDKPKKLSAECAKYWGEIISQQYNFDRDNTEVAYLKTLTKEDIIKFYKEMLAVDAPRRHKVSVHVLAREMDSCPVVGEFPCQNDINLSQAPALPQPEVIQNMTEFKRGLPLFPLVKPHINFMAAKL
A number is an active result; n = inactive. The full list was thinned out, with hits kept by preference.

SMILES	IDE exosite FP
COc1cc(CN2[C@@H]3CNC[C@H]2C3c2ccc(-c3cccc(C)c3)cc2)cc(OC)c1 (stereo partly specified)	-7.2
O=C(Nc1ccccc1F)N1CCCCN2[C@H](CO)[C@H](c3ccc(C#Cc4cccnc4)cc3)[C@@H]2C1	-6.83
COc1ccc2c3c([nH]c2c1)[C@@H](CO)N(Cc1nccs1)CC31CN(Cc2ccncc2)C1	-3.16
O=C(Nc1cccc(F)c1)N1CCCCN2[C@@H](CO)[C@H](c3ccc(C#Cc4ccccc4)cc3)[C@@H]2C1	-3.53
COc1ccc(S(=O)(=O)N(C)C[C@H]2OCCCC[C@H](C)Oc3ccc(NC(=O)Cc4ccccc4)cc3C(=O)N([C@H](C)CO)C[C@@H]2C)cc1	n
COc1cccc(-c2ccc([C@H]3[C@@H](CO)N(C(=O)c4ccccn4)[C@H]3C#N)cc2)c1	-5.9
COc1cccc(S(=O)(=O)N2[C@@H]3CNC[C@H]2C3c2ccc(-c3cccc(C)c3)cc2)c1 (stereo partly specified)	n
COc1cccc(C#Cc2ccc([C@@H]3[C@@H](CO)N(C(=O)c4ccccn4)[C@H]3C#N)cc2)c1	n
CCC(=O)N1CCCCN2[C@H](C1)[C@H](c1ccc(-c3cccnc3)cc1)[C@@H]2CO	n
O=C(c1cnccn1)N1CC(=O)N2[C@@H](CO)[C@H](c3ccc(-c4ccc(F)cc4)cc3)[C@@H]2C1	n
CN1CCCCN2[C@H](CO)[C@@H](c3ccc(-c4ccccc4)cc3)[C@@H]2C1	n
O=C(CC1CC1)N1CC(=O)N2[C@@H](CO)[C@H](c3ccc(-c4cccnc4)cc3)[C@@H]2C1	n
COc1cccc(S(=O)(=O)N2CCCCN3[C@H](CO)[C@@H](c4ccc(-c5cncnc5)cc4)[C@@H]3C2)c1	n
Cc1ccccc1S(=O)(=O)N1CC(=O)N2[C@H](CO)[C@H](c3ccc(C#Cc4ccccc4)cc3)[C@@H]2C1	n
O=C(Nc1cccc(F)c1)N1CC(=O)N2[C@@H](CO)[C@@H](c3ccc(C#CC4CC4)cc3)[C@@H]2C1	n
CCS(=O)(=O)N1CCCCN2[C@@H](CO)[C@H](c3ccc(-c4ccccc4F)cc3)[C@@H]2C1	n
CN1C(=O)c2cc(NC(=O)c3cccc(F)c3)ccc2OC[C@H]2O[C@H](CC(=O)NCc3ccccc3Cl)CC[C@@H]21	n
O=C1N[C@@H](Cc2ccccc2)COCc2cn(nn2)CC[C@@H]1Cc1cccc(F)c1	n
C[C@H]1CN([C@@H](C)CO)C(=O)c2c(c3ccccc3n2C)-c2ccccc2CO[C@@H]1CN(C)C(=O)Nc1ccccc1C(F)(F)F	n
O=C(CN1CCOCC1)N1CCCCN2[C@H](CO)[C@@H](c3ccc(-c4ccccc4)cc3)[C@@H]2C1	n
OC[C@@H]1[C@@H](c2ccc(-c3ccccc3F)cc2)[C@H]2CN(Cc3ccncc3)CCCCN12	n
COc1cccc(-c2ccc([C@H]3[C@@H](CO)N4C(=O)CN(C(=O)c5ccncc5)C[C@H]34)cc2)c1	-8
COc1ccc([C@@H]2C/C=C\C[C@H](c3ccc4c(c3)OCO4)NC(=O)CCC(=O)N2)c(OC)c1	n
Cc1ccccc1-c1ccc([C@H]2[C@H](CO)N3CCCCN(S(=O)(=O)Cc4ccccc4)C[C@@H]23)cc1	n
COc1cccc(C#Cc2ccc([C@H]3[C@@H](CO)N4C(=O)CN(C(C)=O)C[C@H]34)cc2)c1	-7.89
SMILES	IDE exosite FP
CC(C)C#Cc1ccc([C@H]2[C@@H](CO)N3C(=O)CN(C(=O)Cc4cccnc4)C[C@@H]23)cc1	n
C/C=C/c1ccc([C@H]2[C@@H](CO)N(C(=O)CC)[C@@H]2CNC(=O)CC)cc1	n
O=C(NC1CCCC1)N1CC(=O)N2[C@H](C1)[C@@H](c1ccc(/C=C/c3ccccc3)cc1)[C@@H]2CO	n
COc1ccc(C#Cc2ccc([C@@H]3[C@@H](CO)N4CCCCN(C)C[C@@H]34)cc2)cc1	n
CC(=O)N1CC(=O)N2[C@H](CO)[C@H](c3ccc(C#Cc4cccnc4)cc3)[C@H]2C1	n
O=C(c1cccc(F)c1)N1CC(=O)N2[C@H](C1)[C@@H](c1ccc(C3=CCCC3)cc1)[C@@H]2CO	n
O=C(CN1CCOCC1)N1CCCCN2[C@H](C1)[C@H](c1ccc(Br)cc1)[C@@H]2CO	n
O=C(CC1CC1)N1CC(=O)N2[C@H](C1)[C@H](c1ccc(-c3ccccc3)cc1)[C@@H]2CO	-5.1
COc1cccc(C#Cc2ccc([C@@H]3[C@@H](C#N)N(C(=O)c4ccccn4)[C@@H]3CO)cc2)c1	n
O=C(c1cccnc1)N1CC(=O)N2[C@H](CO)[C@@H](c3ccc(/C=C/c4ccccc4)cc3)[C@@H]2C1	-4.3
O=C(NC1CCCCC1)N1CC(=O)N2[C@@H](CO)[C@H](c3ccc(/C=C/c4ccccc4)cc3)[C@@H]2C1	-7.4
N#C[C@@H]1[C@H](c2ccc(C#Cc3ccc(F)cc3)cc2)[C@@H](CO)N1C(=O)C1CC1	n
Cc1ccc(S(=O)(=O)N2C[C@H](O)COC[C@H]3O[C@H](CC(=O)NCc4ccc5c(c4)OCO5)CC[C@@H]32)cc1	n
CCS(=O)(=O)Nc1ccc2c(c1)C(=O)N(C)C[C@H](OC)[C@@H](C)CN(CC1CCCCC1)[C@H](C)CO2	n
